The supplement of paper PMC10338343
± gives the standard deviation.

System: MILI (PIWIL2) piRISC loaded with piRNA #1 (26 nt)
Assay: pre-steady-state target cleavage rate (min^-1); guide: piRNA #1 5'p-UGAGGUAGUAGGUUGUAUAGUAUCCA; MIWI and MILI are mouse PIWI proteins and EfPiwi is from a freshwater sponge; tags in brackets are library labels; higher = faster piRNA-guided slicing of the target
Conditions: auxiliary factor: 500 nM mouse GTSF1
In short: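 A burst-and-steady-state fit was used to obtain the pre-steady-state cleavage rate. The input data were sequencing reads of uncleaved targets, normalised to depth and to weakly complementary targets, from a […] transcribed, DNA-blocked target RNA library mixed with 1 nM active affinity-purified piRISC holding one synthetic guide, with or without 500 nM GTSF1 partner protein, in HEPES–potassium acetate buffer at 33 °C for 0–8 or 0–960 min. Three trials were pooled and k3 was capped at 0.0001 min^-1.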
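Also: 1 nM active piRISC with 0.1 nM target library at 33 °C single turnover.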

Sequence	pre-steady-state target cleavage rate
GGAGACCUAUGAUAACAACCUACUACCGCA	0.00318 ± 0.003
GGAGACCUAUGAAUACAACGUACUUCCUCA	0.00328 ± 0.0027
GGAGACCUAUGAUAUGUACCAUCUACCUCA	< 0.0001
GGAGACCUUACUAUACCAACCUACUACCUCA	0.00685 ± 0.0036
GGAGUGGAACUAUACAACCUACUACCUCA	0.159 ± 0.011
GGAGACCUAACUAUUCAACCUACAACCUCA	0.129 ± 0.021
GGAGACCUAUCUAUACAACCUAGUACCACA	0.00922 ± 0.0045
GGAGACCUAUCUAUACCACCUACUACCUCA	0.095 ± 0.017
GGAGACCUUACAAUACAAGCUACUACCUCA	0.191 ± 0.011
GGAGACCUUACUAUACAACCUACUUCCACA	0.0518 ± 0.013
GGAGACCUUACAAUACAACCAACUACCUCA	0.00567 ± 0.0032
GGAGACCUAUGAUUACAACCUAGCUACCUCA	0.00386 ± 0.0032
GGAGACCUAUGAAUACAACCUACUACCUCC [g2:g18:cont:t1C]	0.0111 ± 0.0027
GGAGACCUAUCUAUACAACCUACAACCUGA	0.0151 ± 0.0061
GGAGACCUUACUUUACAACCUUCUACCUCA	0.00698 ± 0.0032
GGAGACCAUACUAUACAACCUUCAACCUCA	0.0066 ± 0.0029
